GIRK2 activator: GIRK2 channel activators by thallium flux. P48051. HEK293 GIRK2/NPY4 cells, thallium flux fluorescence. activation (% efficacy), % for hits at 37.5 µM. 34,000 tested, under 10 active. AID 1259324;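 active = primary screen hit, no activity in plain HEK293 cells, and in GIRK2-only cells above 5% efficacy rising with concentration; inactive = the rest, including fluorescent compounds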;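 note: efficacy is normalized control-subtracted fluorescence 15 s after thallium addition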
GluA2 TARP mod: modulates AMPAR-stargazin complexes; HEK293 GluA2+stargazin, membrane potential dye (FDSS), glutamate EC50; hits were called plate by plate, in both directions; calls only at 30 µM; 40,000 tested, 3.5% active; O88602+P19491;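 active = any of four per-well response measures lying three or more SD from its plate-wide compound average, in either direction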
Starred values were filed as active, the others as inactive; i = inactive; / = no result shown; + = active, no number. Many of the other results were omitted from the sample, so hits are more common in it than they were.

SMILES	GIRK2 activator	GluA2 TARP mod
COC(=O)C12CC3CC(CC(NC(=O)c4nc5ccccc5s4)(C3)C1)C2	/	i
O=C(Nc1ccc([N+](=O)[O-])cc1)C(=O)N1CCN(c2ccc(F)cc2)CC1	/	+
CC(C)OC(=O)COc1ccc2c(c1)O/C(=C\c1cccs1)C2=O	/	i
COc1ccc(Cl)cc1S(=O)(=O)NCC1CCN(C(=O)Nc2ccc(F)cc2)CC1	i	+
COc1cc(/C=C/c2ccc3cccc(O)c3n2)ccc1OCc1ccccc1	/	i
COc1ccc(NC(=O)Cn2cc(-c3ccccc3)c(N3CCOCC3)n2)c(OC)c1	i	i
Cc1noc(C2CN(S(=O)(=O)c3cccs3)C2)n1	i	i
COc1cccc(-c2nnc3ccc(OCCNC(=O)Nc4cccc(C)c4)nn23)c1	i	i
CCOc1ccccc1C(=O)NNC(=O)c1ccc(=O)n(Cc2ccccc2)c1	i	i
COc1ccc(-c2nsc(C(=O)NCCc3ccccc3)c2N)cc1	i	/
Cc1ccc(CNC(=O)c2cnc3c(c(C)nn3-c3ccc(F)cc3)c2Cl)cc1	i	i
Cc1ccc(S(=O)(=O)N(C)c2cc(S(=O)(=O)N(C)CCO)c(C)cc2C)cc1	/	i
Cn1cccc1C(O)CNC(=O)c1ccc(F)c(F)c1 (stereo unspecified)	i	i
COc1ccc(C(CNC(=O)c2cccc([N+](=O)[O-])c2C)N2CCOCC2)cc1 (stereo unspecified)	/	+
O=C(c1ccccc1C(F)(F)F)N1CCC(Cn2cccn2)CC1	i	+
COc1ccc(S(=O)(=O)N2CCCCC2CC(=O)NCc2ccccc2Cl)cc1 (stereo unspecified)	/	+
O=C(Cc1ccc(NC(=O)C23CC4CC(CC(C4)C2)C3)cc1)NC1CC1	i	i
COC(=O)c1c(NC(=O)c2ccn(C)n2)sc2c1CCN(Cc1ccccc1)C2	i	+
CCOc1ccccc1C(=O)NCC(O)(c1ccccc1)C1CC1 (stereo unspecified)	/	+
CC(C)(C)C(=O)Nc1sc(SCC(=O)NC2CC2)nc1-c1ccccc1	i	i
COc1cccc2sc(N(CCCN(C)C)C(=O)c3cc(C)nn3C)nc12	i	i
COc1ccc(-c2ccc(=O)n(CCNS(=O)(=O)c3ccc(Cl)cc3)n2)cc1	/	i
Cc1ccc(-c2cc(C(F)F)n3ncc(C(=O)n4c(C)nc5ccccc54)c3n2)cc1	/	i
O=C(Cn1nc(-c2cccnc2)ccc1=O)Nc1nc2ccccc2[nH]1	i	+
Cc1ccc(S(=O)(=O)N2CCN(CCn3cccn3)CC2)c(C)c1	i	+
SMILES	GIRK2 activator	GluA2 TARP mod
O=C(CCCS(=O)(=O)c1ccc(Cl)cc1)Nc1nc2ccc([N+](=O)[O-])cc2s1	/	i
O=C(/C=C/c1ccco1)NC(=S)Nc1ccccc1C(=O)NCc1ccco1	i	/
CC(=O)N1CCCc2ccc(NC(=O)C(=O)Nc3ccc(Cl)cc3)cc21	i	i
CSc1ccccc1NC(=O)C(=O)NCC1CCN(Cc2ccco2)CC1	i	i
N#Cc1ccc(C(=O)N(Cc2ccncc2)c2nc3c(F)cccc3s2)cc1	i	+
Cc1nn(-c2ccccc2)c(OC(=O)CCCc2ccccc2)c1S(=O)(=O)c1ccccc1	/	i
COc1ccc(S(=O)(=O)N2CCSC2c2ccc(Br)cc2)cc1 (stereo unspecified)	/	i
O=C(NCCC(O)c1cccs1)C1(c2ccc(Cl)cc2)CCCC1 (stereo unspecified)	i	+
O=C(Nc1c2c(nn1-c1ccc(F)cc1)CSC2)C(=O)N1CCCC1	/	+
O=S(=O)(c1ccc(F)cc1)c1nc(-c2ccccc2F)oc1N1CCCC1	i	i
CCOCCCNC(=O)C(=O)Nc1c2c(nn1-c1ccc(Cl)cc1)CS(=O)(=O)C2	/	i
Cn1ccc(C(=O)N=c2sc3cc4c(cc3n2C)OCCO4)n1	i	i
COc1ncccc1C(=O)Nc1onc2c1CSC2	i	+
CC1CN(CC(O)COc2cccc3ccccc23)CC(C)O1 (stereo unspecified)	/	i
C=CCN1C(=O)SC(CC(=O)Nc2ccc(NC(C)=O)cc2)C1=O (stereo unspecified)	i	i
CCOc1ccc(C(=O)Nc2cc3c4c(c2)CCC(=O)N4CCC3)cc1	i	i
CCOC(=O)c1ccc2nc(NC(=O)c3ccn(C)n3)sc2c1	i	+
NC(=O)CSc1nc(-c2ccccc2)c(N)s1	i	i
Cc1cc([N+](=O)[O-])ccc1NC(=O)c1ccc(=O)n(Cc2ccc(F)cc2)c1	i	i
Cc1ccc(C)c(N2CCN(C(=O)c3ccc(Cn4c(=O)[nH]c5ccccc5c4=O)cc3)CC2)c1	i	+
COc1ccc(N(Cc2cccc(C)c2)S(=O)(=O)c2ccc3nncn3c2)cc1	i	+
CN1CCN(C(=O)C(=O)Nc2c3c(nn2-c2cccc(Cl)c2)CSC3)CC1	i	i
COc1ccc(S(=O)(=O)N2CCCCC2CC(=O)NCCc2ccc(Cl)cc2)cc1 (stereo unspecified)	/	i
O=C(Nc1ccc2c(c1)N(C(=O)C1CC1)CC2)c1ccc(Cl)c(Cl)c1	i	+
COc1cccc(CCNC(=O)CC2CCCCN2S(=O)(=O)c2ccc(Cl)cc2)c1 (stereo unspecified)	/	+
SMILES	GIRK2 activator	GluA2 TARP mod
O=C(/C=C/c1ccccc1)N1CCN(CCn2ccnc2)CC1	i	/
Cc1cccc(N2CCN(S(=O)(=O)N3CCCCCC3)CC2)c1C	/	i
CC(C)(C)N1CC(c2nc3ccccc3n2Cc2ccccc2)CC1=O (stereo unspecified)	/	+
COc1ccc(C(=O)N2CCN(c3nccn3C)CC2)c(OC)c1	i	i
CCCCN1CC(c2nc3ccccc3n2Cc2ccccc2)CC1=O (stereo unspecified)	/	i
O=[N+]([O-])c1cccc(NS(=O)(=O)c2ccc3ccccc3c2)c1	/	+
COc1cc(C2NC(=O)NC(O)(C(F)(F)F)C2C(C)=O)ccc1OCc1ccc(Cl)cc1 (stereo unspecified)	/	i
CCOC(=O)Cn1c(=O)c2c(nc3n(-c4ccc(Oc5ccccc5)cc4)c(C)cn23)n(C)c1=O	/	i
COCCNC(=O)Cc1ccc(NC(=O)C2(c3ccccc3)CCOCC2)cc1	i	/
COc1ccc(S(=O)(=O)CC(=O)Nc2sccc2C(N)=O)cc1	i	i
COc1ccc(NC(=O)Cn2cc(OC)c(=O)cc2CSc2nnnn2C)cc1OC	i	+
COc1ccc(OC)c(S(=O)(=O)Nc2ccc(-c3cn4ccccc4n3)cc2)c1	/	i
O=C(NCC(O)(c1ccccc1)C(F)(F)F)C1COc2ccccc2O1 (stereo unspecified)	i	i
O=C(NCC(c1ccsc1)N1CCCCCC1)c1c(F)cccc1Cl (stereo unspecified)	i	+
O=S(=O)(NCC1CCN(C2CCCC2)CC1)c1ccc2c(c1)OCCO2	i	i
O=C(CC1CCCCN1S(=O)(=O)c1ccccc1)NCc1cccs1 (stereo unspecified)	/	i
N#Cc1ccccc1NC(=O)CCCS(=O)(=O)c1ccccc1	i	i
CCCCc1ccc(-n2c(C)c(C)n3c4c(=O)n(C(C)C(=O)OC)c(=O)n(C)c4nc23)cc1 (stereo unspecified)	/	i
COc1ccc(S(=O)(=O)N2CCN(c3ccc(-c4cccs4)nn3)CC2)cc1OC	i	i
C=C(Br)Cn1c(C2CC(=O)N(CCCC)C2)nc2ccccc21 (stereo unspecified)	i	i
COc1ccc(Cl)cc1NC(=O)Cn1ncn2nc3c(c2c1=O)CCCC3	i	+
O=C(CCn1nnc2ccccc2c1=O)Nc1ccon1	/	i

Bioassay records (PubChem)
